Source: PubChem BioAssay (The Scripps Research Institute Molecular Screening Center)
Sampled rows, rich in hits. Any-hit rate of the full collection: about 3.4%.
TEAD-YAP inh: TEAD-YAP interaction inhibition, primary screen, TEAD-YAP interaction inhibitor project, luminescence, HEK-TIYL cells | inhibition, % at 9.12 µM | hit rate 1.4% among 640,000 | TEAD-Gal4/YAP UAS-luciferase luminescence; in the data active = inhibition above about 32%;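 also: 0% = median of test compound wells and 100% = reference inhibitor wells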
FBW7 activator: FBW7 E3 ligase activators, primary screen, biochemical, AlphaScreen, human; AlphaScreen FBW7–phospho-cyclin E peptide binding, activator screen; hit rate 0.13% among 650,000; normalized activity (activation), % at 26.1 µM; in the data active = normalized activity above about 1.9%;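 also: purified mutant Fbw7 with reduced substrate affinity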
GPR151 ag: activators of human GPR151, primary screen, cell-based, PathHunter beta-arrestin, luminescence | G-protein coupled receptor 151 (Homo sapiens), Q8TDV0 | PathHunter beta-arrestin GPR151 cells | activation, % at 11.2 µM | hit rate 1% among 650,000; in the data active = activation above about 4.9%;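 also: 0% = median of compound wells and 100% = cells with positive control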
Target sequence (Q8TDV0 whole entry, looked up): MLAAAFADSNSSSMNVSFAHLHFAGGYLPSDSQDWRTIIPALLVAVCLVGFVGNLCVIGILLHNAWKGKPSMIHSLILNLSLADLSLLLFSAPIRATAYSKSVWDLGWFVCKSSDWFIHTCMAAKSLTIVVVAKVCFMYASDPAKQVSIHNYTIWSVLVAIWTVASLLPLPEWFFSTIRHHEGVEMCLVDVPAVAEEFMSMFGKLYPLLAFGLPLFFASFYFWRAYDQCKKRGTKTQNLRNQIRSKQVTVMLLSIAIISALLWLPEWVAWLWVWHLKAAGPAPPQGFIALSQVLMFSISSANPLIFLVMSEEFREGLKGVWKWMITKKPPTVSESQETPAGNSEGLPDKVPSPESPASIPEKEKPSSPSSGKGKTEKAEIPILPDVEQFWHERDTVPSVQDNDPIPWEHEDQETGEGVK
MITF primary: MITF inhibitors, primary screen, biochemical, AlphaScreen, human | AID 1259374, 2018 | hit rate 0.91% among 650,000 | inhibition, % at 2.6 µM | Microphthalmia-associated transcription factor (Homo sapiens), O75030 | AlphaScreen MITF homodimerization, bead proximity signal; in the data active = inhibition above about 50%;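 also: 0% = vehicle wells with protein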
Numbers without * were called inactive.

SMILES | TEAD-YAP inh | FBW7 activator | GPR151 ag | MITF primary
O=C(N/N=C/c1ccccc1O)c1ccccn1 | -55 | 0 | -1 | -39
COc1ccc(N/N=C(\Cl)C(C)=O)cc1 | 4 | 1.9* | 1 | 20
COc1cccc(C(=O)Nc2ccc(-c3ccccc3)cc2)c1 | -16 | 0 | -2 | -2
COc1cccc(C(=O)Nc2nc3c(s2)CCC3)c1OC | 62* | 0 | -9 | -4
COc1ccc(CC(=O)Nc2ncc3ccc(-c4cn[nH]c4)cc3c2C#N)cc1 | 27 | 0 | -3 | 0
COc1ccccc1CNc1ccccc1F | 9 | 2.2* | -1 | -8
CCOc1ccc(C2SC(C)C(=O)N2c2ccc(Cl)cc2)cc1 (stereo not drawn) | -5 | 0 | -1 | 5
COCCNC(=O)C(=O)N/N=C/c1ccccc1O | -2 | -2 | -1 | 53*
CS(=O)(=O)NC1CCC(Nc2cc(Nc3ccccc3C(N)=O)c(C(F)(F)F)cn2)CC1 (stereo not drawn) | 98* | 1 | -2 | 11
Cc1cccc(Nc2nc(-c3ccc(O)c(O)c3)cs2)c1 | -55 | 0 | -1 | 5
O=C(N/N=C/c1cccc(O)c1)C1C2CCCCC21 (stereo not drawn) | 60* | 0 | -1 | -4
NC(=O)c1ccccc1Nc1cc(Oc2ccccc2F)ncc1C(F)(F)F | -1 | 0 | 3 | -2
CCOc1ccc(C2C(C#N)=C(N)N(c3ccc(OC)cc3)C3=C2C(=O)CCC3)cc1 (stereo not drawn) | 50* | 0 | 0 | -1
CS(=O)(=O)N1CCN(Cc2ccc(Cl)cc2)CC1 | 41* | 0 | 0 | -4
CCOC(=O)N1CCN(c2c(NCc3ccc(F)cc3)c(=O)c2=O)CC1 | 55* | 0 | 2 | 0
CSc1nnc(C(C)(C)C)c(=O)n1/N=C/c1ccccc1O | 6 | 0 | 0 | 75*
Cc1ccc(C2=Nn3c(nnc3-c3ccccc3C)SC2)cc1 | 60* | 0 | 0 | 1
Cc1ccc(N2C(=O)CC(Sc3nc(C)cc(C)n3)C2=O)cc1 (stereo not drawn) | 19 | 0 | 1 | -6
CCC(=O)Nc1nc2c(Cl)ccc(Cl)c2s1 | -5 | 0 | 3 | -8
Cc1nn(-c2ccccc2)c2c1C(c1ccccc1Cl)C(C#N)=C(N)O2 (stereo not drawn) | -4 | -1 | -2 | 18
Cc1cc2nnc(SCC(=O)NCc3ccco3)n2c2ccccc12 | 48* | 0 | -3 | -5
Oc1ccc(C2=Nn3c(nnc3-c3ccc(Br)cc3)SC2)cc1O | 66* | 0 | 2 | -3
CCOP(=O)(CC(CN1CCCCC1)P(=O)(OCC)OCC)OCC (stereo not drawn) | 13 | 1 | 0 | 22
CN(C)c1ccc(C(=O)N2CCOCC2)cc1 | 5 | 1 | -1 | 7
CCOC(=O)c1ccc(NC(=O)c2ccc(CS(=O)c3ccc(Cl)cc3)o2)cc1 (stereo not drawn) | 32* | 0 | -1 | -1
SMILES | TEAD-YAP inh | FBW7 activator | GPR151 ag | MITF primary
CN(C)c1ccc(CN2CCC(C(N)=O)CC2)cc1 | -16 | 0 | 0 | 76*
COc1ccccc1NC(=O)N1CCC(Oc2ccc(-c3ccc(N(C)C)nc3)cc2)CC1 | 35* | 0 | -1 | 14
c1cc(NCCCN2CCOCC2)n2ncc(-c3ccoc3)c2n1 | 0 | -1 | 1 | 8
COc1ccc(NC(=O)N(CCCO)Cc2cc3cccc(C)c3[nH]c2=O)cc1 | -3 | 0 | 0 | 4
CCOC(=O)c1cnc2ccc(C)cc2c1NCCCN1CCOCC1 | 38* | 0 | 0 | -20
CCCNC(=O)c1sc2nc(C)nc(N3CCOCC3)c2c1C | -24 | 0 | 0 | 9
O=C(Nc1c(Cl)cc([N+](=O)[O-])cc1Cl)c1cc(Cl)ccc1O | 67* | 0 | 5 | 0
CC(C)(C)Nc1ncnc2c1cnn2-c1ccccc1 | 45* | 0 | -1 | 3
O=C(O)Cc1sc(NCc2ccco2)nc1-c1cccs1 | 0 | 0 | 1 | 18
COc1ccccc1N=c1oc2ccccc2cc1C(=O)Nc1ccc(Cl)cc1Cl | 4 | 0 | 2 | -2
Cc1nc2ccccn2c1-c1csc(N)n1 | 44* | 0 | -1 | 8
CN1CCN(c2ccc(-c3cccc(C(=O)NCc4nc5ccccc5[nH]4)n3)cc2)CC1 | 49* | 0 | 2 | 13
CCCNC(=O)CSc1nc(-c2cccc([N+](=O)[O-])c2)nc2c1c(=O)n(C)c(=O)n2C | -9 | 1 | 0 | 6
N#Cc1cc(-c2ccnc(Nc3ccc(-n4cnc(N5CCOCC5)n4)cc3)n2)cc(N2CCCC(O)C2)c1 (stereo not drawn) | 17 | 0 | -1 | 1
CCC1CCCCN1C(=O)c1cc(COc2ccc3ncccc3c2)on1 (stereo not drawn) | 49* | 1 | 0 | 6
COc1ccc(-c2c(C)oc3cc(OS(C)(=O)=O)ccc3c2=O)cc1 | 37* | 0 | 1 | 3
CC(C)n1cnc2c(NCc3nc4ccccc4[nH]3)nc(Nc3ccncn3)nc21 | 86* | 0 | 3 | -8
CC(C(=O)O)N1C(=O)/C(=C\c2cccc(O)c2)SC1=S (stereo not drawn) | 0 | 0 | -1 | 22
NC(=O)c1ccccc1Nc1cc(NC(=O)Cc2ccc(F)c(F)c2)ncc1Cl | 83* | 0 | -1 | 10
CCOC(=O)CC(NC(=O)c1ccccc1F)c1ccc(OCC)cc1 (stereo not drawn) | -12 | 0 | 1 | -5
Cc1cccc(NC(=O)c2c(Cl)nc(Cl)c(Cl)c2Cl)c1C | 36* | 1 | 2 | 11
Cc1ccc2c3c(ccc2n1)NC1=C(C(=O)CCC1)C3c1ccccc1C (stereo not drawn) | 2 | 0 | 1 | 4
O=C(Nc1ccc(Cl)cc1)c1cc([N+](=O)[O-])ccc1O | 72* | 0 | -10 | 11
Cc1ccc(NC(=O)C2C3C=CC4(O3)C2C(=O)N(Cc2ccc(Cl)cc2)C4C(=O)NC2CCCC(C)C2C)cc1Cl (stereo not drawn) | 3 | 0 | 2 | -4
COc1cc(S(=O)(=O)Nc2cc(OC)c(Cl)cc2OC)ccc1Cl | 50* | 0 | 3 | 13
COCCNC(=O)/C=C/c1ccc(Cl)cc1 | 5 | 0 | 1 | -2
COc1ccc(NC(=O)COc2ccccc2C)cc1OC | -14 | 1 | 1 | -10
Cn1c(Nc2cc(C(=O)NCc3cccc(C(F)(F)F)c3)ccn2)nc2ccccc21 | 35* | 0 | 1 | 10
CCCC(=O)Nc1nn2c(CCC)nnc2s1 | -4 | 0 | 0 | 0
